# Results published in PubChem BioAssay (NCATS).
# Several values for one entry are separate records, joined by “and”; a condition that tells them apart may be missing. Equal entries are not always repeated. Results filed as inconclusive are left out. A call without a number means that no potency is given here. Activity calls are given as the source filed them. Unless noted, calls follow the shape of the dose curve; as a rule, active = well fitted curve in the direction sought with a large enough effect; inconclusive = small, poorly fitted or top-dose-only effect, or another doubt; inactive = no such curve, though single readings can be large; an effect the other way counts as inactive or inconclusive.
# Assays:
# [1] = biological target: Voltage-gated inwardly rectifying potassium channel KCNH2 (Homo sapiens) (UniProt Q12809); test: qHTS Assay for Small Molecule Inhibitors of the Human hERG Channel Activity (AID 588834);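 also: lower thallium flux fluorescence means stronger hERG block; nearly all actives have a fitted effect of over 50% in size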; also: potency is read from the fitted curve at half-maximal effect
# Sequence of Voltage-gated inwardly rectifying potassium channel KCNH2 (Homo sapiens) (Q12809 whole entry, looked up): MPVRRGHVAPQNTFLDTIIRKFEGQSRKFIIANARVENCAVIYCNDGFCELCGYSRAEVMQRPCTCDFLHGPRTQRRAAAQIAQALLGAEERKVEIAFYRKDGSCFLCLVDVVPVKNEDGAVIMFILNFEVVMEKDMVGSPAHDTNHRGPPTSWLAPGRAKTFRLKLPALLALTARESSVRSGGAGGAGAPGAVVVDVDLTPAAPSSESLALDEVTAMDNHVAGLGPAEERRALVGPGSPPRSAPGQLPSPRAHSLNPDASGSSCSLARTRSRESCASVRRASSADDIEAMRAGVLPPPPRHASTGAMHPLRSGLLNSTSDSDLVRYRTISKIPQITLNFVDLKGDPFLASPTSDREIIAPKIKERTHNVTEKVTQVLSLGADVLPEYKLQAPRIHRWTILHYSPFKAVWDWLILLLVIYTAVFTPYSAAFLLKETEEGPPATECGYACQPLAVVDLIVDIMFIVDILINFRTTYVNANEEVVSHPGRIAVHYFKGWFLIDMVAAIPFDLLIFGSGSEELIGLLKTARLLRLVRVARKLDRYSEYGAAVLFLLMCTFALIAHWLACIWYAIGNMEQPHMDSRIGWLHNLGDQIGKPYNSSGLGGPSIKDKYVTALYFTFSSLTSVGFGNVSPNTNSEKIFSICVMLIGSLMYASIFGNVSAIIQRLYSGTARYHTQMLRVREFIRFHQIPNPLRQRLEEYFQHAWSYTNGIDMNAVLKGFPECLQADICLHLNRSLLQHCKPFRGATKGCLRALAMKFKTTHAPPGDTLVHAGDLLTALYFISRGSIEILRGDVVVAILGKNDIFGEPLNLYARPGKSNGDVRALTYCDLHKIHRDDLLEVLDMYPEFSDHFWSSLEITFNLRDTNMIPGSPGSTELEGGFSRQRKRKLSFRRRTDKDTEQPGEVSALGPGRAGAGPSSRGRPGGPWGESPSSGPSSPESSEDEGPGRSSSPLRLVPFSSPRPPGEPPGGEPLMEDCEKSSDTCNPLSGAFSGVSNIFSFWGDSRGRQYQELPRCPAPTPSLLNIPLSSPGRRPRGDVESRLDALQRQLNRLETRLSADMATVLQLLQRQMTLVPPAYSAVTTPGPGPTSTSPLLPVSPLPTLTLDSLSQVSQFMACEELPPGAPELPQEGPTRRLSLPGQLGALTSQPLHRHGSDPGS
# Summary of the method: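 Thallium serves as surrogate for K+ influx through BacMam-delivered hERG in U2OS cells. Compounds are added for about 10 minutes after dye loading; stimulation buffer then starts flux, monitored kinetically on FDSS.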
# [2] = biological target: Luciferin 4-monooxygenase (Photinus pyralis) (UniProt P08659); test: Biochemical firefly luciferase enzyme assay for NPC (AID 624030);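 also: purified P. pyralis luciferase at 10 nM with luciferin and ATP substrate; series mostly up to about 59 µM; nearly all actives have a fitted effect of over 70% in size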
# Sequence of Luciferin 4-monooxygenase (Photinus pyralis) (P08659 whole entry, looked up): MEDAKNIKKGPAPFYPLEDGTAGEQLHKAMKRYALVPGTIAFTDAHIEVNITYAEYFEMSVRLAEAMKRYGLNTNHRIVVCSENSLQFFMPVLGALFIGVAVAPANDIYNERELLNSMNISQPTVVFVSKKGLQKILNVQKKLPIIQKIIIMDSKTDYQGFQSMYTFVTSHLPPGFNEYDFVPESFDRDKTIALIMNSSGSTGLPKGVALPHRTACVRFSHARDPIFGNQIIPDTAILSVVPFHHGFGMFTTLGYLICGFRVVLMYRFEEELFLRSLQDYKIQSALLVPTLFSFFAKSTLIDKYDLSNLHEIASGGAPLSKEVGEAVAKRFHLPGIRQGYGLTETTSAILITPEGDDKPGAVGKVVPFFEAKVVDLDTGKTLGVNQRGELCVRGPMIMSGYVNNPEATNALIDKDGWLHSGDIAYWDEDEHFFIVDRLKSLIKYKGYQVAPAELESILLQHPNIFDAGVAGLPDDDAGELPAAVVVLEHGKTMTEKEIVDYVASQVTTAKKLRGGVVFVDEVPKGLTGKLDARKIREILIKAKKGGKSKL
# Summary of the method: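 Direct inhibition of firefly luciferase enzyme (10 nM final, 50 mM Tris Acetate) assessed by luminescence within 5 minutes. Percent activity scaled between DMSO and PTC124 positive control, with concentration-effect curves classified by fit quality and response.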
# [3] = S16 Schwann cell viability assay (CellTiter-Glo assay) (AID 624031);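 also: cellular ATP luminescence as a viability measure; series mostly up to about 58 µM; nearly all actives have a fitted effect of over 70% in size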
# Summary of the method: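 Luminescent ATP read-out (CellTiter-Glo) after 24 h compound exposure of native S16 rat Schwann cells at 37 °C. Signals were normalized between cell-free wells and DMSO-treated cells, set as 0% activity.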
# [4] = biological target: Glutaminase kidney isoform, mitochondrial (Homo sapiens) (UniProt O94925); test: qHTS for Inhibitors of Glutaminase (GLS): LOPAC Validation (AID 624146);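 also: glutamate product detected by oxidase and peroxidase coupled Amplex red fluorescence gain; series mostly up to about 46 µM; nearly all actives have a fitted effect of over 60% in size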
# Sequence of Glutaminase kidney isoform, mitochondrial (Homo sapiens) (O94925 whole entry, looked up, canonical isoform): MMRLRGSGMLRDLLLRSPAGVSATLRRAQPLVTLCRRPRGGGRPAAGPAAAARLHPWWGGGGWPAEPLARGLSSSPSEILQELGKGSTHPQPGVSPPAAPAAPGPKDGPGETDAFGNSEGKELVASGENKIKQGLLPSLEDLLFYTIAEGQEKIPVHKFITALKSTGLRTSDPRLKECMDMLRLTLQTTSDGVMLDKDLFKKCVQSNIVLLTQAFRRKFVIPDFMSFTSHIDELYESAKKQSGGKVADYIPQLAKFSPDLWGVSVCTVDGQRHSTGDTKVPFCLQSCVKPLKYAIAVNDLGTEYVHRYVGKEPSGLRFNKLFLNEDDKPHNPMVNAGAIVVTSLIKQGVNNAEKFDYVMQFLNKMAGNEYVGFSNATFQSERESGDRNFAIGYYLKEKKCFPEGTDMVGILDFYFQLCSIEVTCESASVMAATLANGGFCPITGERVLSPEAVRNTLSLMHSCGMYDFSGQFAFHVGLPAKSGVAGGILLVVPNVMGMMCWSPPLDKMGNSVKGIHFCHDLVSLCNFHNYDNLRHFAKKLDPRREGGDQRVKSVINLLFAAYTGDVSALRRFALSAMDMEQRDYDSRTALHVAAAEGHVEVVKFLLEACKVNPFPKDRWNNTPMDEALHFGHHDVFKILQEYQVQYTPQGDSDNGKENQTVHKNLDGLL
# Summary of the method: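 hKGA in 45 mM KH2PO4 pH 8.2, 0.02% Tween-20 with pin-transferred compounds; 1 mM L-glutamine (stock) plus glutamate oxidase/HRP/Amplex Red coupling added. Fluorescence read initially and after 30 min at RT.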
# [5] = S16 Schwann cell PMP22 intronic element firefly luciferase assay (AID 624032); also: nearly all actives have a fitted effect of over 30% in size; also: potency is read from the fitted curve at half-maximal effect
# Summary of the method: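 Luciferase reporter of PMP22 intronic-element expression in stably transfected S16 rat Schwann cells, read by ONE-Glo luminescence after 24 h compound exposure at 37 C. Activity scaled between DMSO (0%) and positive-control PTC124; concentration-effect curves quality-classified.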
# [6] = S16 Schwann cell PMP22 intronic element beta-lactamase assay (AID 624044; calls by dose curve; also: nearly all actives have a fitted effect of over 15% in size)
# Summary of the method: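 Beta-lactamase reporter under a PMP22 intronic regulatory element in stable S16 rat Schwann cells; 24 h compound exposure. 460 nm blue signal normalized between DMSO (0%) and potassium clavulanate, with 535 nm FRET tracking viability; curves classed by r2 and response.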
smiles,measurement,setting,value
O=c1[nH]cnc2c1ncn2[C@@H]1O[C@H](CO)[C@@H](O)[C@H]1O,Potency,[1],inactive
N[C@H]1C(O)O[C@H](CO)[C@@H](O)[C@@H]1O (some centres not stated),Potency,[1],inactive
CCOC(CN1CCN(CC(C)C(=O)c2ccccc2)CC1)c1ccccc1 (configuration not stated),Potency,[1],12.6 µM (active)
Cn1c(=O)c2c(ncn2CC2OCCO2)n(C)c1=O,Potency,[1],inactive
same,Potency,[2],inactive
C[C@H]1O[C@H](O[C@H]2[C@H](O)[C@@H](O)[C@@H](O[C@H]3[C@H](O)[C@@H](O)[C@H](O)O[C@@H]3CO)O[C@@H]2CO)[C@H](O)[C@@H](O)[C@@H]1N[C@H]1C=C(CO)[C@@H](O)[C@H](O)[C@H]1O,Potency,[1],inactive
O=C1NS(=O)(=O)c2ccccc21,Potency,[1],inactive
same,Potency,[2],inactive
same,Potency,[3],inactive
c1ccc2c(CC3=NCCN3)cccc2c1,Potency,[1],inactive
same,Potency,[2],inactive
C[C@@H]1CC[C@@]2(OC1)O[C@H]1C[C@H]3[C@@H]4CC[C@H]5C[C@@H](O)CC[C@]5(C)[C@H]4CC(=O)[C@]3(C)[C@H]1[C@@H]2C,Potency,[1],inactive
CCC(=O)c1ccc(O)cc1,Potency,[1],inactive
same,Potency,[2],inactive
same,Potency,[3],inactive
O=C1Nc2ccc(Cl)cc2[C@@](C#CC2CC2)(C(F)(F)F)O1,Potency,[1],inactive
CC1(C)OC(=O)NC1=O,Potency,[1],inactive
same,Potency,[2],inactive
COC(=O)[C@H]1[C@H]2C[C@@H]3c4[nH]c5cc(OC)ccc5c4CCN3C[C@H]2C[C@@H](OC(=O)COc2ccc(OC)cc2)[C@@H]1OC,Potency,[1],0.141 µM (active)
NC(=O)c1ncn([C@@H]2O[C@H](CO)[C@@H](O)[C@H]2O)c1N,Potency,[1],inactive
CC1CC(OC(=O)C(O)c2ccccc2)CC(C)(C)N1C (configuration not stated),Potency,[1],inactive
CN1CCOC(c2ccccc2)c2ccccc2C1 (configuration not stated),Potency,[1],inactive
C[C@H]1O[C@@H](n2cc(F)c(=O)[nH]c2=O)[C@H](O)[C@@H]1O,Potency,[1],inactive
same,Potency,[2],inactive
same,Potency,[3],inactive
NS(=O)(=O)c1cc2c(cc1Cl)NC(CSCc1ccccc1)=NS2(=O)=O,Potency,[1],inactive
same,Potency,[2],inactive
same,Potency,[3],inactive
CCCCc1ncc(/C=C(\Cc2cccs2)C(=O)O)n1Cc1ccc(C(=O)O)cc1,Potency,[1],inactive
same,Potency,[2],inactive
same,Potency,[3],inactive
CC(=O)Oc1c(C)c(C)c2c(c1C)CC[C@@](C)(CCC[C@H](C)CCC[C@H](C)CCCC(C)C)O2,Potency,[1],inactive
same,Potency,[2],inactive
CC[N+](CC)(CC)CCOc1ccc(/C=C/c2ccccc2)cc1,Potency,[1],14.1 µM (active)
same,Potency,[2],inactive
OC[C@H]1O[C@@H](O[C@@H]2[C@@H](CO)O[C@](O)(CO)[C@H]2O)[C@H](O)[C@@H](O)[C@H]1O,Potency,[1],inactive
COc1ccc2cc1Oc1ccc(cc1)C[C@H]1c3c(cc4c(c3Oc3cc5c(cc3OC)CCN(C)[C@@H]5C2)OCO4)CCN1C,Potency,[1],14.1 µM (active)
CN(C)CCCO[C@@H]1[C@H]2OC(C)(C)O[C@H]2O[C@@H]1C(O)CO (some centres not stated),Potency,[1],inactive
CSc1ccc2c(c1)C(N1CCN(C)CC1)Cc1ccccc1S2 (configuration not stated),Potency,[4],inactive
C#CCN(C)Cc1ccccc1,Potency,[4],inactive
O=c1cc[nH]c(=S)[nH]1,Potency,[1],inactive
same,Potency,[3],inactive
same,Potency,[5],inactive
CC(C(O)c1ccc(O)cc1)N1CCC(Cc2ccccc2)CC1 (configuration not stated),Potency,[1],1.12 µM (active) and 501 nM (active)
same,Potency,[2],inactive
same,Potency,[5],25.6 µM (active)
same,Potency,[4],inactive
Nc1ccc(S(=O)(=O)Nc2ccc(Cl)nn2)cc1,Potency,[1],inactive
same,Potency,[3],inactive
Nc1ccc(S(=O)(=O)Nc2ccccc2)cc1,Potency,[1],inactive
same,Potency,[2],inactive
same,Potency,[6],inactive
